The full data set covers some 6,500 targets. This sample favours those with a hit. About 2% of all pairs of compound and target were hits. Values without a mark were called inactive.

Sequence of UniProt Q969Z0 (Q969Z0 whole entry, looked up): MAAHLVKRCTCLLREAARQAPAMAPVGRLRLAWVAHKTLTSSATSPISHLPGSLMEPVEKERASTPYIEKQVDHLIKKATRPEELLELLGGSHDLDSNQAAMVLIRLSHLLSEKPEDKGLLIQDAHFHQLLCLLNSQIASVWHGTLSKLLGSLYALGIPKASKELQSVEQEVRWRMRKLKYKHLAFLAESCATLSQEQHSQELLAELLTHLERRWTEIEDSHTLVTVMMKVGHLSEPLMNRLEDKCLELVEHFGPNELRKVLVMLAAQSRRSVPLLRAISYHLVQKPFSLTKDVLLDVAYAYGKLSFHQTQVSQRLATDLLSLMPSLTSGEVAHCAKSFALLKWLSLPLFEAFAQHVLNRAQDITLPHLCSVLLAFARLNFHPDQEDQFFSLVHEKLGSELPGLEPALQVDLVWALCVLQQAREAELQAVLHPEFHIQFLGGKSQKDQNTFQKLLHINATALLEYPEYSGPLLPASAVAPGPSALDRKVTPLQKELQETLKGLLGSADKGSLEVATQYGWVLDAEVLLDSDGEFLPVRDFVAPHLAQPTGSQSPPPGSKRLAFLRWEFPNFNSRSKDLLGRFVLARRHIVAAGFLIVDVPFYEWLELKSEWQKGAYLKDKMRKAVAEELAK
Sequence of UniProt Q96SK2 (Q96SK2 whole entry, looked up): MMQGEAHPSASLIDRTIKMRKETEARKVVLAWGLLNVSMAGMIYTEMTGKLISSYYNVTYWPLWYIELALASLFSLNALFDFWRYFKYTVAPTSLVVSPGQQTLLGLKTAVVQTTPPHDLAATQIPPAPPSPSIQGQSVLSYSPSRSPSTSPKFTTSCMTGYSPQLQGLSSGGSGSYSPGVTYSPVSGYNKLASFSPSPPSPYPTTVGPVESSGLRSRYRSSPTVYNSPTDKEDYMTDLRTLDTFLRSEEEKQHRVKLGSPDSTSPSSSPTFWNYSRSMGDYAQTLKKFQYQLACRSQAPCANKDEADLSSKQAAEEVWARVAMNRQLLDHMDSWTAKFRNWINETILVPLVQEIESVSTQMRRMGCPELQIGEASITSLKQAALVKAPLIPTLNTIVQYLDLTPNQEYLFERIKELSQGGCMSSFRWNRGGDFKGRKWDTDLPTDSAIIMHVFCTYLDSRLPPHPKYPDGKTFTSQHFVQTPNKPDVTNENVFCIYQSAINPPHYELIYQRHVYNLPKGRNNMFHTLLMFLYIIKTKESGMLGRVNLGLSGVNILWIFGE
Sequence of UniProt Q86W56 (Q86W56 whole entry, looked up): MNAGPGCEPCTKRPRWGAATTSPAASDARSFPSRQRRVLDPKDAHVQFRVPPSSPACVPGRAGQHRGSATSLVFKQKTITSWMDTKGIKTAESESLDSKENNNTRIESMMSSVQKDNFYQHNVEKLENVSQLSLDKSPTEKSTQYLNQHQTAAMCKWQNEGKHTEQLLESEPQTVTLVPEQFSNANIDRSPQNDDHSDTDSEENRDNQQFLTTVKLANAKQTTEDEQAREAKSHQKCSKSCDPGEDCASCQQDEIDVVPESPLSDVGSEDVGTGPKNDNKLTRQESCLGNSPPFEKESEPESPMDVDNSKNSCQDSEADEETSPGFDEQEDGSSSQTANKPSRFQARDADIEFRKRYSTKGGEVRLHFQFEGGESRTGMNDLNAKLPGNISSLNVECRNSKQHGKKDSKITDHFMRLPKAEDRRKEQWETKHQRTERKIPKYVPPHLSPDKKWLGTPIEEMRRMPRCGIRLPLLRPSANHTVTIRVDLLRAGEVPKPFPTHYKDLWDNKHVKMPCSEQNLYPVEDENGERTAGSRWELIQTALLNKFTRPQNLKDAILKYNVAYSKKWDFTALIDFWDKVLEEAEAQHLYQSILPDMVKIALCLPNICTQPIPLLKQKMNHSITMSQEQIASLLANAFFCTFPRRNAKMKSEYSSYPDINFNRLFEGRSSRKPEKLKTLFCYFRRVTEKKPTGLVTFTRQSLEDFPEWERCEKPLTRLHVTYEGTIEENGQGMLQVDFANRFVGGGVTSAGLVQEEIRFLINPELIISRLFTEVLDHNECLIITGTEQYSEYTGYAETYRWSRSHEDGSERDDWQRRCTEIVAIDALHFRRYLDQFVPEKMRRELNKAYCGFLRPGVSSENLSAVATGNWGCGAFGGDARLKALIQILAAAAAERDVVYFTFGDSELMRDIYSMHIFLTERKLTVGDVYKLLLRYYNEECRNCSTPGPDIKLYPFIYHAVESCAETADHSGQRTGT
Sequence of UniProt Q96S59 (Q96S59 whole entry, looked up): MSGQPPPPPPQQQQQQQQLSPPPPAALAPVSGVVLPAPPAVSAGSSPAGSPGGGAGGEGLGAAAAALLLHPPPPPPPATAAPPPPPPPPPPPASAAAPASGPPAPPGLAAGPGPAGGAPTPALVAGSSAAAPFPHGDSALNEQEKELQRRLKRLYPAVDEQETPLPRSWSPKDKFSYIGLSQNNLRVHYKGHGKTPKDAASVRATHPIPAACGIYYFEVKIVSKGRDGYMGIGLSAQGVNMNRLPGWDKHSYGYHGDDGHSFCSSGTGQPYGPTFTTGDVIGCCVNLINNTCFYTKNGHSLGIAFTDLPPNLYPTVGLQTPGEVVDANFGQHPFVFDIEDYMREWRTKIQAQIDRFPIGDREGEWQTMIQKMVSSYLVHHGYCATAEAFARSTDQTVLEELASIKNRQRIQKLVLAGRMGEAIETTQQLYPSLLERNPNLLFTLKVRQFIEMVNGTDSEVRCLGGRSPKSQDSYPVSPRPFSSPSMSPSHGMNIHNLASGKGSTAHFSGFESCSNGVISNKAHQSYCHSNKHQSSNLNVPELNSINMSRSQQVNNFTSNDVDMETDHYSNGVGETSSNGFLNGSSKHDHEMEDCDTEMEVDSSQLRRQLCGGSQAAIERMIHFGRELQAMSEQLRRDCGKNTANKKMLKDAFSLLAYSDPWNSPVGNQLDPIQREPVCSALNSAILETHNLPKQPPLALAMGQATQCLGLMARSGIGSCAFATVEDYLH
Sequence of UniProt Q8NFF5 (Q8NFF5 whole entry, looked up): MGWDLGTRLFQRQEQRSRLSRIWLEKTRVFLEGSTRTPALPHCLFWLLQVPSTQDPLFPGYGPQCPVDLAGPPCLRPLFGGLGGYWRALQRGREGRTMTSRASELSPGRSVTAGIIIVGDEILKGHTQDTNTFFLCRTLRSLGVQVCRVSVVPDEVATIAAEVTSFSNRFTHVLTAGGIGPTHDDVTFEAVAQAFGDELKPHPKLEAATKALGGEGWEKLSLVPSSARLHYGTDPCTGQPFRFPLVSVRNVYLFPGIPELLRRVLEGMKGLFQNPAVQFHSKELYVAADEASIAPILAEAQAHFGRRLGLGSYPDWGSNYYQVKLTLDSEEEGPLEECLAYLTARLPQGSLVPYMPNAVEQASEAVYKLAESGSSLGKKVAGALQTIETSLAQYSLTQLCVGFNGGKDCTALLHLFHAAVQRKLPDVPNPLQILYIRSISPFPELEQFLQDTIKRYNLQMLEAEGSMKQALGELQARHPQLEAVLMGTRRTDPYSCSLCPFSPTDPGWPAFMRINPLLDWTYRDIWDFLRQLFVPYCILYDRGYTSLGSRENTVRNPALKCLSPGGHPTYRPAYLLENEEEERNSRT
Sequence of UniProt Q7Z3T8 (Q7Z3T8 whole entry, looked up): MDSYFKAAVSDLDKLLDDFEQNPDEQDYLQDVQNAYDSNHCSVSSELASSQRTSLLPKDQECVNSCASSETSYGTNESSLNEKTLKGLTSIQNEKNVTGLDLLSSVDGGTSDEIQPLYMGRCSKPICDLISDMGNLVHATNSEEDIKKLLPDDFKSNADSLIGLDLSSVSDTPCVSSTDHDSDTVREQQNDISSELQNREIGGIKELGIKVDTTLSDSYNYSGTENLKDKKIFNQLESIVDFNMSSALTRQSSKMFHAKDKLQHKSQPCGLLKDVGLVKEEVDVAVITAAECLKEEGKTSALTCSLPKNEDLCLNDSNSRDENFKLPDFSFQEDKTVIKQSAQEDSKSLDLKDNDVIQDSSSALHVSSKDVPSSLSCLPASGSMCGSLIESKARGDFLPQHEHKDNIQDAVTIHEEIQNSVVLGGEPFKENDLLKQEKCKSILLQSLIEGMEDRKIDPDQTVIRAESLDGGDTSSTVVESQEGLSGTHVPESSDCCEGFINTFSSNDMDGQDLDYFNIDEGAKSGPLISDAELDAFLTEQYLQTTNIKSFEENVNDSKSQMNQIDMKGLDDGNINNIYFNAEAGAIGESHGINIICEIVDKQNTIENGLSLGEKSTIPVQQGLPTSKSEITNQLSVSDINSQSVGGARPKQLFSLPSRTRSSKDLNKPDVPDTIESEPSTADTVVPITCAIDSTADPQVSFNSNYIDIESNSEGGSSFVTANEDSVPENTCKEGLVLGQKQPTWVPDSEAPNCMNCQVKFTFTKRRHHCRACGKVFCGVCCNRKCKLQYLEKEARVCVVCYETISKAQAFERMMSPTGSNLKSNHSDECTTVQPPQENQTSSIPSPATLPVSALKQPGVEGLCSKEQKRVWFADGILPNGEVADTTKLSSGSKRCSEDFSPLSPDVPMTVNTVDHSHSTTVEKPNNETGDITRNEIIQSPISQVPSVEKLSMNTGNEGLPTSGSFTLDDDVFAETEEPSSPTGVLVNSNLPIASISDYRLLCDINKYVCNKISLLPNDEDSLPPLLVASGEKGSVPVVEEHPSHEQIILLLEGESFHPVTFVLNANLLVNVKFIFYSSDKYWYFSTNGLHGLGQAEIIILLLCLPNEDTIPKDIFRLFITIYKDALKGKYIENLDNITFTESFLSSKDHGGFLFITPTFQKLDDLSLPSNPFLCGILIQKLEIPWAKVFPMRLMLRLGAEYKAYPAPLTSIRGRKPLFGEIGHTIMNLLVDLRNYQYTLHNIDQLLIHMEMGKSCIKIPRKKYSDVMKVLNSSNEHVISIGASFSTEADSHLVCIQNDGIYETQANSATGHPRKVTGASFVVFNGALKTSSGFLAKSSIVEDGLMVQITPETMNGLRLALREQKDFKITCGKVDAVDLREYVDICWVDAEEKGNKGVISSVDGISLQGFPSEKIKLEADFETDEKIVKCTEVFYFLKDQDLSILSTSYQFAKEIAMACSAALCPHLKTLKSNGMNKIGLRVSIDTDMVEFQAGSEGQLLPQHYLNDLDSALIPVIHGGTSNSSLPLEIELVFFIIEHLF

Compound in the assay: COC(=O)C#Cc1ccccc1 [methyl 3-phenylpropiolate]
The assay can be described thus: log2 ratio of iodoacetamide-alkyne labeling of the cysteine site, DMSO over compound (competition); higher = stronger covalent engagement of the cysteine by the compound, active = 1 or more. As to conditions: 500 µM; treatment time 1 h; system: HEK293T cell lysate. The essentials:
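The log2 competition ratio per cysteine is defined as mean reporter intensity in control channels over mean reporter intensity in compound channels. Lysate from HEK293T cells (2 mg/mL) received electrophile (500 µM) or vehicle for 1 h at ambient temperature, followed by iodoacetamide alkyne for 1 h. Samples were clicked to sCIP-TMT reagents, pooled, trypsin-digested overnight at 37 °C, streptavidin-enriched, acid-eluted and run on Orbitrap Eclipse LC-MS/MS with FAIMS, with quantification in FragPipe. Three replicates with duplicate channels were used, and any cysteine quantified in only one replicate was excluded.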
With THOC6 C314 (UniProt Q86W42), the “log2 ratio of iodoacetamide-alkyne labeling” value (shortened to “log2 ratio”) was 0.0566.
As for PARG C963 (UniProt Q86W56), the “log2 ratio” value is 0.0715.
As for UniProt Q92616_C36, the “log2 ratio” value is 0.339.
Take KIAA2013 C185 (UniProt Q8IYS2): the “log2 ratio” value is 0.14.
Take TRUB1 C269 (UniProt Q8WWH5): the “log2 ratio” value is 0.163.
CAMSAP1 C1379 (UniProt Q5T5Y3): the “log2 ratio” value is 1.45 (active).
On to PHIP C954 (UniProt Q8WWQ0), for which the “log2 ratio” value is 1.46 (active).
TMEM209 C301 (UniProt Q96SK2): the “log2 ratio” value was 0.858.
As for DCUN1D4 C253 (UniProt Q92564), the “log2 ratio” value was 0.287.
As to UniProt Q8WU20_C415, the “log2 ratio” value is 0.241.
The result for MAP1S C841 (UniProt Q66K74) reads 0.464; that for UniProt Q7Z2T5_C265, 0.161.
With UniProt Q7RTV0_C61 the figure was 0.11.
On to CWF19L1 C176 (UniProt Q69YN2), for which the “log2 ratio” value is -0.136.
As for UniProt Q92888_C892, the “log2 ratio” value is 0.0678.
Regarding UniProt Q9BPX6_C83, the “log2 ratio” value was 0.582.
Take GPKOW C394 (UniProt Q92917): the “log2 ratio” value is -0.0148.
For the target RANBP9 C610 (UniProt Q96S59), the “log2 ratio” value was 0.53.
With HSDL2 C11 (UniProt Q6YN16) the figure was 0.0294; with MASTL C285 (UniProt Q96GX5), 1.02 (active); with TBRG4 C335 (UniProt Q969Z0), 0.436.
ANKHD1 C777 (UniProt Q8IWZ3): the “log2 ratio” value was 0.251.
The result for ZFYVE16 C895 (UniProt Q7Z3T8) reads 0.597.
The result for UniProt Q8N1I0_C1723 reads 1.34 (active); that for MYBBP1A C1031 (UniProt Q9BQG0), 0.225.
WDFY2 C290 (UniProt Q96P53): the “log2 ratio” value was -0.231.
With UniProt Q969V6_C326, the “log2 ratio” value was 1.42 (active).
BEND3 C95 (UniProt Q5T5X7): the “log2 ratio” value was 1.11 (active).
For UniProt Q7Z5K2_C94, the “log2 ratio” value is 0.262.
For TSR2 C17 (UniProt Q969E8), the “log2 ratio” value is 0.599.
Turning to UniProt Q9BSH4_C112, the “log2 ratio” value was -0.152.
The result for CNN2 C175 (UniProt Q99439) reads 1.04 (active); that for CYFIP1 C98 (UniProt Q7L576), 1.78 (active).
Consider FLAD1 C496 (UniProt Q8NFF5), for which the “log2 ratio” value was 1.06 (active).
For the target DIDO1 C455 (UniProt Q9BTC0), the “log2 ratio” value was 0.67.

These data come from the supplement of paper PMC11006884.
